Source: PubChem BioAssay AID2451 (National Center for Advancing Translational Sciences (NCATS), 2010)
Out of some 290,000 compounds screened, about 2,100 (0.72%) were called active. Inconclusive results (about 4%) are left out. The call rests on the fitted dose curve; in most records, active means well fitted inhibition curve with a large enough effect; inconclusive means small, poorly fitted or top-dose-only effect, or effect the other way; inactive means flat fitted curve, though single readings scatter. Shown is part of a subset that was picked to be rich in actives.

biological target: Fructose-bisphosphate aldolase (Giardia intestinalis (strain ATCC 50803 / WB clone C6)) (UniProt A8B2U2); experiment: qHTS Assay for Inhibitors of Fructose-1,6-bisphosphate Aldolase from Giardia Lamblia; details: purified Giardia FBPA; series mostly up to 59.6 µM; activity, negative = inhibition: at the top concentration; further: nearly all actives have a fitted effect of over 55% in size
Sequence (A8B2U2 whole entry, looked up): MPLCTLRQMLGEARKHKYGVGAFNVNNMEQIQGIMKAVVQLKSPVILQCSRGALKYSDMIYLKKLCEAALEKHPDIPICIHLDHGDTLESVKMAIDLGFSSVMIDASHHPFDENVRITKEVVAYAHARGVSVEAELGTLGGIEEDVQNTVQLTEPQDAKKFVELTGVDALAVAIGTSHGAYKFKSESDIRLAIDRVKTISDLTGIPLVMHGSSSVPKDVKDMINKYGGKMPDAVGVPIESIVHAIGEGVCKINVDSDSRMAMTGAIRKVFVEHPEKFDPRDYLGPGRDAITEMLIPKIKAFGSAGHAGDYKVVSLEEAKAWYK
In short: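 Giardia FBPA (40 nM reagent) was preincubated 10 min at RT with compound (up to 57.5 uM final), then substrate plus GAPDH/TPI/NAD/arsenate coupling system with diaphorase/resazurin was added; resorufin fluorescence (525/598 nm) was read after 20 min.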
On the % scale 0 is the no-effect control and ±100 the full control effect; potency means the concentration at half of the fitted maximal effect.

| Compound | Potency | activity, negative = inhibition |
| --- | --- | --- |
| COc1cc(CN2CC(C)CC(C)C2)cc([N+](=O)[O-])c1O (stereo not drawn) |  | -12.8% (inactive) |
| CCCc1nc2ccccc2c(=O)n1/N=C/c1ccc(O)c(O)c1 | 2.51 µM (active) |  |
| COc1ccccc1CN1CCN(Cc2cc(OC)c(OC)cc2OC)CC1 | 25.1 µM (active) |  |
| Cc1nc(-c2ccc(Cl)cc2)sc1C(=O)NN |  | -0.949% (inactive) |
| Cc1ccc(-n2c(SCC(=O)N3CCC(C(=O)O)CC3)nc3ccccc3c2=O)cc1C |  | 20.7% (inactive) |
| COc1ccc(CNC(=O)[C@H](Cc2c[nH]c3ccccc23)NC(C)=O)cc1OC |  | 7.31% (inactive) |
| CCCCOC(=O)Nc1nnc(CC(=O)NCc2ccccc2)s1 |  | -0.363% (inactive) |
| CCc1ccc2c(c1)C1(NN=C(c3ccccc3)S1)C(=O)N2 (stereo not drawn) | 15.8 µM (active) |  |
| CC(=O)NC1CCN(CC(=O)Nc2nccs2)CC1 | 10 µM (active) |  |
| CCOc1ccc(OCC)c(NC(=O)CCS(=O)(=O)c2ccc(C)cc2)c1 |  | 7.51% (inactive) |
| O=C(Nc1ccccc1)/C(=C\c1ccco1)NC(=O)c1ccco1 |  | -17.9% (inactive) |
| CCOc1ccc(N(CC(=O)NCCc2ccc(F)cc2)S(=O)(=O)c2ccccc2)cc1 |  | -4.82% (inactive) |
| C=CCNC(=S)N/N=C/c1ccc(C)s1 |  | 5.8% (inactive) |
| COc1ccc(NC(=O)c2nc(-n3nc(C)cc3C)ccc2Cl)cc1Cl |  | 18.5% (inactive) |
| CCN(CC(=O)Nc1cccc(S(N)(=O)=O)c1)Cc1nc2ccccc2c(=O)[nH]1 |  | -26.8% (inactive) |
| O=C(Nc1cccc2ncccc12)C(Cl)(Cl)Cl |  | 0.917% (inactive) |
| O=C(NC(=S)N1C[C@H]2C[C@H](C1)c1cccc(=O)n1C2)c1ccc(F)cc1 | 7.94 µM (active) |  |
| Cc1ccc(C(=O)NC2CCN(C(=O)Nc3ccc(F)cc3)CC2)cc1 |  | -11.8% (inactive) |
| COC(=O)c1ccccc1NC(=O)C1CCN(C(=O)N2CCOc3ccccc32)CC1 |  | -3.52% (inactive) |
| Cc1ccc(CNC(=O)C2CCCN2S(=O)(=O)c2ccc3c(c2)C(C)(C)C(=O)N3C)cc1 (stereo not drawn) |  | -6.54% (inactive) |
| CC(=O)NC(CC(=O)Nc1nccs1)c1ccccc1 (stereo not drawn) |  | 19.9% (inactive) |
| COc1ccccc1-c1nnc(NC(=O)c2ccc3ncsc3c2)o1 |  | 28.4% (inactive) |

| Compound | Potency | activity, negative = inhibition |
| --- | --- | --- |
| COc1ccc(CNC(=O)c2cc(=O)c3c(C)cc(C)cc3o2)cc1 |  | -2.56% (inactive) |
| COc1ccccc1CCNS(=O)(=O)c1cn(C)nc1C |  | 3.76% (inactive) |
| Cc1cc(C)c2c(=O)[nH]c(SCC(=O)Nc3ccc(Br)cc3)nc2n1 | 31.6 µM (active) |  |
| O=C(N/N=C/c1ccccn1)c1cccnc1 | 4.46 µM (active) |  |
| CC/C(=N\NC(=O)c1c(C)nc2ccccn12)c1ccc(Cl)cc1 |  | 3.33% (inactive) |
| CCCc1nc2ccccc2c(=O)n1NC(=O)c1c(O)c2ccccc2[nH]c1=O |  | 13.6% (inactive) |
| CC(=O)NCCC(=O)Nc1cc(S(=O)(=O)N2CCOCC2)ccc1N1CCOCC1 |  | 6.3% (inactive) |
| COc1cccc(C(=O)N2C[C@H]3C[C@@H](C2)c2cccc(=O)n2C3)c1 |  | 3.02% (inactive) |
| CNC(=O)C(=O)N/N=C/c1ccccn1 |  | -28% (inactive) |
| Cn1c(CCCOc2ccc(Cl)cc2Cl)n[nH]c1=S |  | -0.566% (inactive) |
| N#Cc1c(N2CCCCC2)nc(N)c2c(N)nc(SCC(=O)O)cc12 | 12.6 µM (active) |  |
| COc1ccc(NC(=O)c2cc(-c3cc(OC)c(OC)c(OC)c3)nc3ccccc23)c(OC)c1 |  | 7.02% (inactive) |
| O=C(NCCCc1ccccc1)c1cc(COc2c(F)cccc2F)on1 |  | -2.9% (inactive) |
| CCOC(=O)N1CCC(NC(=O)c2ccc3nc(N4CCOCC4)sc3c2)CC1 |  | 0.489% (inactive) |
| NC(=O)CC(NC(=O)Cc1ccc(Br)cc1)c1ccc(NC2CC3CCC2C3)c([N+](=O)[O-])c1 (stereo not drawn) |  | -10.4% (inactive) |
| OCCN1CCN(C(=S)c2ccc(-c3ccccc3)cc2)CC1 | 11.2 µM (active) |  |
| Cn1c(SCC(=O)N/N=C/c2ccc(O)c(O)c2)nc2ccccc21 |  | -28.4% (inactive) |
| N#Cc1c(-c2ccccc2)cc(-c2ccccc2)nc1SCC(=O)O |  | 14.5% (inactive) |
| c1ccc2c(c1)CCc1snnc1-2 |  | 2.66% (inactive) |
| CC(NC(=O)Cn1cc(C(F)(F)F)cc(Cl)c1=O)c1ccccc1 (stereo not drawn) |  | 0.816% (inactive) |
| O=C(N/N=C/c1ccc(O)c2ccccc12)c1cccnc1 |  | -1.74% (inactive) |
| O=C(CCCC(=O)N1CCN(c2cccc(Cl)c2)CC1)c1ccccc1 |  | -11.4% (inactive) |

| Compound | Potency | activity, negative = inhibition |
| --- | --- | --- |
| Cc1cc(C)c(C#N)c(N2CCC(C(N)=O)CC2)n1 |  | 4.78% (inactive) |
| Cn1c(=O)n(C)c2cc(S(=O)(=O)Nc3ccc(F)cc3)ccc21 |  | 0.615% (inactive) |
| COc1ccc(C(=O)CC(=O)c2ccc(C)cc2)c(O)c1 |  | 0.0144% (inactive) |
| CSc1ccccc1NC(=O)c1ccc2c(c1)CCN2S(C)(=O)=O |  | -3.55% (inactive) |
| O=c1[nH]c(=S)[nH]c2[nH]c(=S)[nH]c12 | 12.6 µM (active) |  |
| CN=C1S/C(=C\c2ccc(Sc3ccc(Cl)cc3)o2)C(=O)N1C |  | -1.64% (inactive) |
| Cc1cc(C(=O)N/N=C/c2ccc(N3CCOCC3)cc2)c(C)o1 |  | -0.673% (inactive) |
| CC(=O)OCCN(CCCn1c(-c2ccncc2)nc2ccccc21)c1nc(-c2ccc(C)cc2)cs1 | inactive |  |
| Cc1ccc(OCc2n[nH]c(=S)n2-c2ccc(C)cc2)cc1 |  | -0.791% (inactive) |
| Cc1cc(C)cc(N(CC(=O)NC2CCCC2)C(=O)CCC(=O)Nc2nccs2)c1 |  | -3.79% (inactive) |
| C/C(=N\NC(=O)c1cccc([N+](=O)[O-])c1)c1cccnc1 |  | -13.4% (inactive) |
| COC(=O)c1ccccc1NC(=S)NC(=O)c1ccccc1F |  | -16.7% (inactive) |
| CCCNC(=O)c1ccc(N2CCC3(CC2)CC(c2ccc(Cl)cc2)=NO3)c([N+](=O)[O-])c1 |  | 0.473% (inactive) |
| CC(=O)c1ccc(N2CCN(S(=O)(=O)c3ccc4c(c3)CC(=O)N4C)CC2)cc1 |  | -5.35% (inactive) |
| COCCCNCCOCCOc1ccc(Cl)cc1Br |  | -23.6% (inactive) |
| Oc1cc(O)c2c(c1)OC(c1ccc(O)c(O)c1)C(O)C2 (stereo not drawn) | 9.98 µM (active) |  |
| COc1ccccc1C1C(C(N)=O)=C(C)Nc2nc(CCCO)nn21 (stereo not drawn) |  | -8.27% (inactive) |
| C=CCc1cc(C)ccc1OCCCn1ccnc1 | 25.1 µM (active) |  |
| Cc1cccc(S(=O)(=O)N2CN(CC3CCCO3)c3nc4ccccc4nc32)c1 (stereo not drawn) |  | 1.71% (inactive) |
| CCN(CC(=O)Nc1ccc(S(=O)(=O)N2CCCC2)cc1)CC(=O)Nc1cccc(OC)c1 | 5 µM (active) |  |
| O=S(=O)(Nc1ccc2cn[nH]c2c1)c1ccccc1 |  | -18.7% (inactive) |
| COc1ccccc1NC(=O)N1C[C@@H]2C[C@@H](C1)c1cccc(=O)n1C2 |  | 11.9% (inactive) |

| Compound | Potency | activity, negative = inhibition |
| --- | --- | --- |
| CN(C)CCOc1ccc(Cl)cc1C(C)(C)C | 14.1 µM (active) |  |
| Cc1ccc(/C=C(\C#N)C(=O)Nc2cccc3ncccc23)o1 | 5.61 µM (active) |  |
| Cc1ccc(C(=O)Nc2cccc3ncccc23)cc1[N+](=O)[O-] |  | -3.73% (inactive) |
| Cc1ccc(SCCSc2ncccn2)cc1 |  | 2.18% (inactive) |
| CSc1ccc(S(=O)(=O)N2CCC(C(=O)NCCc3ccccc3)CC2)cc1 |  | 10.5% (inactive) |
| CCCC1=Nc2cc(C(=O)NCCN3CCCC3)ccc2Sc2ccccc21 |  | -13.9% (inactive) |
| Cc1ccc(NS(=O)(=O)c2ccc3c(c2)oc(=O)n3C)c(C)c1 |  | -5% (inactive) |
| CN1C(=O)/C(=C\c2ccc(-c3ccccc3)o2)SC1=S | 4.46 µM (active) |  |
| CC[C@]1(c2ccccc2OC)C(=O)N(C(=O)OC)N1C(=O)OC |  | 5.5% (inactive) |
| Cc1nnc(SCC(=O)NC2CCCC2)s1 |  | -2.13% (inactive) |
| C=CCCN(C(Cc1ccccc1)C(=O)OC)S(=O)(=O)c1cc(Br)ccc1Br (stereo not drawn) |  | 1.34% (inactive) |
| Cc1ccccc1C(=O)N1CCC(C(=O)Oc2ccc(C#N)cc2)CC1 |  | 3.43% (inactive) |
| Cc1nnc(SCC2=C(C(=O)O)N3C(=O)C(NC(=O)Cn4nc(C)c(Cl)c4C)C3SC2)s1 (stereo not drawn) | 22.3 µM (active) |  |
| Cc1cccc(-c2nnc(SCC(=O)O)n2Cc2ccccc2)c1 | 15.8 µM (active) |  |
| Cc1ccc(N(Cc2cc(=O)[nH]c3ccccc23)C(=O)CCl)cc1 |  | -5.08% (inactive) |
| CCOC(=O)[C@@H]1[C@H]2COc3cc(OC)ccc3[C@@H]2N2C(=O)N(c3cccc(C)c3)C(=O)[C@@]12C |  | 7.91% (inactive) |
| COc1ccc(NC(=O)C(CC(C)C)NC(=O)C2CCC(C)CC2)cc1 (stereo not drawn) |  | -1.41% (inactive) |
| Cn1c(CCN2CCCC2)nc2cc(NS(=O)(=O)c3ccccc3)ccc21 |  | -18.8% (inactive) |
| C/C(=N\NC(=O)c1cccnc1)c1ccc(-c2ccccc2)cc1 |  | -7.85% (inactive) |
| Cc1cccc(NC(=S)NCCc2ccc(Cl)cc2)c1C |  | -7.76% (inactive) |
| COc1ccc(S(=O)(=O)NCCc2c[nH]c3ccccc23)cc1OC |  | -11% (inactive) |
| O=C(NC(=S)Nc1ccc(S(=O)(=O)Nc2ncccn2)cc1)c1cccc(Br)c1 |  | 1.97% (inactive) |

| Compound | Potency | activity, negative = inhibition |
| --- | --- | --- |
| CC1C(=O)N(Cc2ccccc2)c2ccccc2N1C(=O)c1ccccc1 (stereo not drawn) |  | -14% (inactive) |
| O=C(NC(=S)Nc1ncccn1)c1ccccc1Br | 3.98 µM (active) |  |
| CCN1CCN(C(=O)C2CCCN(S(=O)(=O)c3ccc(OC)c(OC)c3)C2)CC1 (stereo not drawn) |  | 5.43% (inactive) |
| COc1ccccc1-c1nnc(NC(=O)c2cccc(N3C(=O)CCC3=O)c2)o1 |  | 10.3% (inactive) |
| CC1(C)Cc2ccccc2/C(=C/C(=O)c2ccccc2)N1 |  | 3.19% (inactive) |
| COc1cc(OC)c(C(=S)N2CCCC2)cc1OC |  | -20.3% (inactive) |
| CCCOC1CCCN(C(=O)c2cc(COc3cncc(Cl)c3)on2)C1 (stereo not drawn) |  | 9.73% (inactive) |
| Oc1c(C=Nc2cccc3nsnc23)ccc2ccccc12 | 5 µM (active) |  |
| CSc1nnc(C2CCCN(CC(=O)Nc3ccccc3N3CCOCC3)C2)n1C(C)C (stereo not drawn) |  | 13.2% (inactive) |
| CCCOc1ccc(-c2nc(N)n[nH]2)cc1 |  | -0.264% (inactive) |
| CN(Cc1ccccc1)C(=O)c1cccc(C(=O)N(C)Cc2ccccc2)c1 |  | -0.983% (inactive) |
| COc1cc(NC(=O)NCC2CCN(Cc3ccc(C)cc3)CC2)cc(OC)c1OC |  | 8.41% (inactive) |
| C/C(=N\NC(N)=S)c1cccnc1 | 15.8 µM (active) |  |
| O=C(COC(=O)Cc1ccc(F)cc1)Nc1cc(S(=O)(=O)N2CCOCC2)ccc1N1CCCC1 |  | 3.37% (inactive) |
| O=C(O)C(c1ccccc1)N1C(=O)/C(=C\c2ccc(-c3cccc(Cl)c3)o2)SC1=S (stereo not drawn) |  | 0.845% (inactive) |
| Cc1cc(C)n(-c2ccc3nncn3n2)n1 |  | 0.189% (inactive) |
| COc1ccc(C2Oc3c(I)c(OC)cc(OC)c3CC2O)cc1OC (stereo not drawn) |  | 7.26% (inactive) |
| CCN(CC(=O)Nc1ccc(Cl)c(S(=O)(=O)N(C)C)c1)Cc1nc2ccccc2c(=O)[nH]1 |  | -22.3% (inactive) |
| CC(C)CCNC(=O)c1ccc2c(Cl)c3c(nc2c1)CCC3 |  | 8.8% (inactive) |
| COc1cc(CN2CCN(Cc3ccc(C)cc3)CC2)c([N+](=O)[O-])cc1OC | 5.61 µM (active) |  |
